Assay outcomes (PubChem)
Pemphigus Ab inh: inhibitors of pemphigus antibody binding to DSG3, primary screen, biochemical, bead-based, flow cytometry, scFv-GFP. Desmoglein-3 (Homo sapiens), P32926. DSG3-coupled beads, scFv-anti-DSG3-GFP binding; stronger effect = lower value. binding (percent of control), % at 10 µM. actives 0.48% (n = 310,000). AID 588358, 2011;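 active means binding more than 3 SD below its plate's average and above zero; inconclusive means below that plate limit but binding exactly zero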;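 further: hits lower antibody fragment binding to DSG3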
Target sequence (P32926 whole entry, looked up, the tested form may be a part): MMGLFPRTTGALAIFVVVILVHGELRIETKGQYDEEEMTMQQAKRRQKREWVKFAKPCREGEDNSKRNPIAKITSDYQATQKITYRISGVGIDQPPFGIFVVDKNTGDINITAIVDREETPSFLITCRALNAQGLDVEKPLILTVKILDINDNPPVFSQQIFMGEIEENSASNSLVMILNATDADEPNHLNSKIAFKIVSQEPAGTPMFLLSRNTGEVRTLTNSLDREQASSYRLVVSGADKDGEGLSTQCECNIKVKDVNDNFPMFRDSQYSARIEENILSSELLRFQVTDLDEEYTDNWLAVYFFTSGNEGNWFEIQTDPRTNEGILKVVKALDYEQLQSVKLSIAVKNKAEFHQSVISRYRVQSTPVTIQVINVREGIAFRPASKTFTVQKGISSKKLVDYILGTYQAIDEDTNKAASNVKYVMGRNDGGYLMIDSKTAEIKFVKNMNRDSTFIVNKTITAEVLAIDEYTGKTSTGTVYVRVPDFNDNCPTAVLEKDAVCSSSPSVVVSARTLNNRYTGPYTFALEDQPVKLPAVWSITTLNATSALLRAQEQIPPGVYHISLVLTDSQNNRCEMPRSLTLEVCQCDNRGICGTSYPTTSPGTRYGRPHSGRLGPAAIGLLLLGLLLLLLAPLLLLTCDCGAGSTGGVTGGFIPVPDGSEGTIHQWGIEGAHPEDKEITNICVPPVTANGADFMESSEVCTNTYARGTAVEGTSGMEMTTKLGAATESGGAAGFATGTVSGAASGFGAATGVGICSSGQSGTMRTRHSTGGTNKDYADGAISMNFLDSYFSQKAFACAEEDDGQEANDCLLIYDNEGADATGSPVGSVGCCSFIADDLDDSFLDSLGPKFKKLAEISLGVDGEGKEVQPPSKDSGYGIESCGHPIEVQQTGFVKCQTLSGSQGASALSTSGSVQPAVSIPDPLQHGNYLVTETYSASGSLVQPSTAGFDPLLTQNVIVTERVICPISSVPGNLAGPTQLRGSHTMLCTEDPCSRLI
PAFAH2 inh: PAFAH2 enzyme inhibitors, primary screen, biochemical, fluorescence polarization, human; Platelet-activating factor acetylhydrolase 2, cytoplasmic (Homo sapiens), Q99487; recombinant PAFAH2, FP-rhodamine activity probe; inhibition, % at 3.39 µM; actives 0.99% (n = 340,000); AID 492956, 2010;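 active means inhibition above the mean over all tested compounds plus 3 SD, cut at about 30% in these data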;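 further: inhibitors block probe labeling of enzyme so polarization drops; 0% = enzyme with DMSO and 100% = wells lacking PAFAH2 protein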
pPAFAH inh: pPAFAH enzyme inhibitors, primary screen, biochemical, fluorescence polarization, human. recombinant pPAFAH, FP-rhodamine probe fluorescence polarization. inhibition, % at 3.39 µM. actives 1.5% (n = 330,000). AID 463082, 2010;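 active means inhibition above the mean inhibition across the screen plus 3 SD, cut at about 25% in these data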;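 further: inhibitors block binding of the rhodamine activity-based probe so polarization drops; 0% = enzyme with DMSO and 100% = wells lacking pPAFAH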
PAFAH1B2 inh: PAFAH1B2 enzyme inhibitors, primary screen, biochemical, fluorescence polarization, human. actives 1.2% (n = 340,000). inhibition, % at 3.39 µM. Platelet-activating factor acetylhydrolase IB subunit alpha2 (Homo sapiens), P68402. recombinant PAFAH1B2, FP-rhodamine activity probe;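 active means inhibition above the mean of all tested compounds plus 3 SD, cut at about 24% in these data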;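 further: 0% = enzyme with DMSO and 100% = wells lacking PAFAH1B2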
PAFAH1B3 inh: PAFAH1B3 enzyme inhibitors, primary screen, biochemical, fluorescence polarization, human; actives 0.28% (n = 340,000); AID 492972, 2010; recombinant PAFAH1B3, FP-rhodamine probe; inhibition, % at 3.39 µM;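 active means inhibition above the screen-wide average of all tested compounds plus 3 SD, cut at about 25% in these data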;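 further: 0% = enzyme with DMSO only and 100% = wells lacking PAFAH1B3 protein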
M18AAP inhibitor: PfM18AAP inhibitors, malaria aminopeptidase, primary screen, biochemical, QFRET, recombinant enzyme. M18 aspartyl aminopeptidase (Plasmodium falciparum 3D7). H-Glu-NHMec fluorogenic cleavage. inhibition, % at 7.35 µM. actives 1.2% (n = 290,000). AID 1822, 2009;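 active means inhibition above the campaign mean inhibition over all tested compounds plus 3 SD, cut at about 28% in these data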;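 further: 0% = plate median of test compound wells and 100% = 2 mM ZnCl2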
PAFAH2 FP conf: PAFAH2 enzyme inhibitors, confirmation, biochemical, fluorescence polarization, human; shares compounds with PAFAH2 inh; AID 493030, 2011; inhibition, % at 3.39 µM; recombinant PAFAH2, FP-rhodamine activity probe; actives 65% (n = 2,300);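 active means mean inhibition over three repeats above a set limit taken from the earlier primary screen, cut at about 30% in these data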;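 further: inhibitor blocks binding of rhodamine activity probe so polarization falls; 0% = enzyme with DMSO and 100% = wells lacking PAFAH2 protein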
* marks the source's active call; other numbers are inactive results; ? = inconclusive; · = no result shown. Only some compounds are listed: those with a hit (about 3.8% of all), similar ones and a draw of the others.

SMILES | Pemphigus Ab inh | PAFAH2 inh | pPAFAH inh | PAFAH1B2 inh | PAFAH1B3 inh | M18AAP inhibitor | PAFAH2 FP conf
COc1ccc(S(=O)(=O)C(C#N)c2nc3ccccc3nc2N2CCCC(C)C2)cc1 (configuration not stated) | 110 | 31* | 1 | 7 | 7 | 3 | 21
Cc1cc(O)c(/C=N/Nc2cccc(Cl)c2)c(=O)o1 | 93 | 38* | 4 | 1 | 6 | -1 | 30*
O=C(COC(=O)c1cc(Cl)ccc1[N+](=O)[O-])NCc1ccc(Cl)cc1Cl | 114 | 30* | 1 | 9 | 5 | -8 | 25
COc1ccc2nc3n(c(=O)c2c1)-c1ncccc1C(=O)NC3Cc1ccccc1 (configuration not stated) | 97 | · | · | · | · | · | ·
COc1cc(OC)c(NS(=O)(=O)c2cccc(C(=O)OCC(=O)NCC3CCCO3)c2)cc1Cl (configuration not stated) | 112 | 39* | 18 | 3 | -2 | 6 | 31*
Cc1c(C(N)=O)cc([N+](=O)[O-])cc1[N+](=O)[O-] | 91 | -8 | · | 3 | -2 | · | ·
CC(C)CCN1C(=O)c2ccc(C(=O)Nc3ccccc3C(=O)O)cc2C1=O | 94 | 40* | · | 2 | 1 | 2 | 20
COc1ccccc1CNS(=O)(=O)c1cc(CN2C(=O)c3cccnc3C2=O)ccc1OC | 100 | 1 | 7 | 2 | 2 | -11 | ·
COc1ccc(OCc2cc(C(=O)NCc3cccc(C)n3)no2)c(Cl)c1 | · | -20 | -6 | 0 | -2 | -2 | ·
Cc1cccc2c1cnn2C(=O)CCC(=O)NCc1ccc(F)cc1 | 109 | 3 | 7 | 5 | -3 | 2 | ·
CC(C)C(=O)NCC(c1ccc2c(c1)OCO2)N1CCOCC1 (configuration not stated) | 104 | -2 | 2 | 2 | 7 | -7 | ·
COc1ccc(CNC(=O)CCSCc2cccc(Cl)c2)cc1 | 99 | 8 | 13 | 18 | 3 | 2 | ·
O=C(COC(=O)C1CC2C=CC1C2)Nc1cccc(S(=O)(=O)N2CCOCC2)c1 (configuration not stated) | 103 | 41* | 6 | 4 | 1 | -2 | 28
Nc1ccccc1-c1nc2ccccc2c(=O)o1 | 112 | 30* | -6 | 6 | 13 | -8 | 21
CC(C)c1[nH]nc2c1C(C1C=CCCC1)C(C#N)=C(N)O2 (configuration not stated) | 112 | 5 | -2 | 17 | 2 | -1 | ·
Cc1ccc(NC(=O)CN(C)S(=O)(=O)c2cccc3nsnc23)cc1 | 101 | -3 | 2 | 8 | 7 | -7 | ·
O=C(O)c1cn(C2CC2)c2cc(N3CCN(S(=O)(=O)c4ccc5c(c4)OCCO5)CC3)c(F)cc2c1=O | 113 | 7 | -5 | 8 | 6 | -1 | ·
S=C(NCCc1ccccc1)NC1CCCCCC1 | · | 6 | 6 | 9 | -1 | 4 | ·
Cc1ccc(NC(=S)NCC2CCN(C(C)c3ccccc3)C2)cc1 (configuration not stated) | 90 | 2 | 4 | 0 | 9 | 3 | ·
Cc1[nH]c2ccccc2c1SCc1nnc(SCc2ccc(Cl)cc2)n1C | 99 | 30* | 9 | 23 | 5 | -4 | 30*
CC1CC1C(=O)OCC(=O)Nc1ccc(Cl)cn1 (configuration not stated) | · | 47* | 9 | -6 | -1 | · | 39*
N#CC1=C(SCC(=O)Nc2cccc3cccnc23)NC(=O)C(C#N)C12CCCCC2 (configuration not stated) | 98 | 38* | 9 | 11 | 9 | 19 | 27
Cc1cccc(C(C)C)c1NC(=O)COC(=O)CN1C(=O)C2CC=CCC2C1=O (configuration not stated) | 99 | 53* | 4 | 2 | 4 | · | 37*
C=CCN1C(=O)/C(=C/c2ccsc2)SC1=S | 77 | 1 | 1 | -2 | 19 | 3 | ·
O=C1OC(c2ccccc2)Sc2ccccc21 (configuration not stated) | 104 | 81* | · | 5 | 2 | · | 85*
SMILES | Pemphigus Ab inh | PAFAH2 inh | pPAFAH inh | PAFAH1B2 inh | PAFAH1B3 inh | M18AAP inhibitor | PAFAH2 FP conf
COc1ccc(N2C(=O)C3[C@@H](C2=O)C2(Cl)C(Cl)=C(Cl)C3(Cl)C2(OC)OC)cc1 (some centres not stated) | 104 | 33* | 4 | 4 | -1 | 0 | 31*
COc1cc(/C=C/C(=O)OCC(=O)Nc2ccc([N+](=O)[O-])cc2)ccc1O | 100 | 78* | 6 | 1 | 5 | 7 | 81*
Nc1ccc(C(=O)OCc2nc3ccccc3[nH]2)cc1 | 103 | 88* | 6 | 3 | 8 | -7 | 79*
CC(C)=CC(=O)OCC(=O)Nc1cc(C)ccc1C | 112 | 30* | 4 | 4 | 8 | 1 | 18
Cc1ccc(N2C(=O)N(CC(=O)NCc3ccccc3Cl)C(=O)C2C)cc1 (configuration not stated) | 103 | 3 | -1 | 1 | 3 | 3 | ·
CN(C(=O)COC(=O)Cc1ccc(Br)cc1)c1c(N)n(Cc2ccccc2)c(=O)[nH]c1=O | 107 | · | · | · | · | · | ·
CC(NC(=O)CCc1c[nH]c2ccccc12)c1ccccc1 (configuration not stated) | 90 | 1 | 2 | 12 | 10 | -16 | ·
CCCn1c(C)cc(/C=C(\C#N)C(=O)OCC(=O)Nc2cccc(OC)c2)c1C | 99 | 54* | -5 | 0 | -1 | -6 | 60*
COc1ccc2cc(CO)c3cc(OC)c(OC)cc3c2c1 | 99 | 2 | 8 | 2 | 9 | · | ·
O=C(COC(=O)c1cc(S(=O)(=O)N2CCOCC2)ccc1O)Nc1ccc2c(c1)OCO2 | 99 | 42* | 3 | 3 | 3 | · | 32*
COc1cc(OC)c(NC(=O)c2cc3ccccc3cc2O)cc1Cl | 118 | -5 | · | 11 | 25 | · | ·
O=C(COC(=O)c1ccc(O)cc1)NCCC1=CCCCC1 | 95 | 57* | 13 | 3 | 6 | -10 | 50*
Cc1cnc(C(=O)OCC(=O)Nc2ccccc2[N+](=O)[O-])cn1 | 92 | 9 | -4 | 2 | 9 | · | ·
O=c1oc(-c2ccc(Br)cc2)nc2ccccc12 | 110 | 76* | -6 | -5 | 4 | 0 | 70*
